Compounds with a hit are over-represented: about 2.3% of the library has one in this group of screens.
Mm-Cpn inhibitor = inhibitors of Methanococcus maripaludis chaperonin TRiC (MmCpn); purified Mm-Cpn ATPase, ADP Transcreener TR-FRET; Potency, µM (series often up to 76.9 µM), without a hit: top-dose activity, negative = inhibition, usual class: inhibitors; 0.031% of 330,000 active; AID 504842; also: potency is read from the fitted curve at half-maximal effect; % is scaled to controls: 0 for no effect and ±100 for the full control effect; nearly all actives have a fitted effect of over 80% in size
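Quantitative HTS used 25 nM Mm-CPN and 10 uM ATP in magnesium/KCl Tris buffer, pH 7.4, with 1 mM DTT. Hydrolysis ran 30 min at 37°C; ADP was read by HTRF.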
aSyn rescue = rescues yeast growth from alpha-synuclein toxicity; Yeast expressing alpha-synuclein, growth rescue, BacTiter-Glo, 24 h; Potency, µM (doses to about 46.1 µM), without a hit: top-dose growth rescue (activation), most hits filed as activators; 0.14% of 370,000 active; also: potency is read from the fitted curve at half-maximal effect; % of control where 0% means no effect; nearly all actives have a fitted effect of over 65% in size
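Readout is rescue of growth in alpha-synuclein-expressing yeast, so inhibitors of toxicity appear as activators. Growth after 24 hr at 30 deg C in galactose medium is quantified by luminescence.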
FUS suppressor = rescues growth of FUS-expressing yeast | S. cerevisiae FUS-expressing, growth rescue, OD600, 24 h | Potency, µM (highest dose often 76.6 µM), hits mostly activators | 0.24% of 390,000 active;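 also: potency is read from the fitted curve at half-maximal effect; plate controls were DMSO vehicle for no effect and reference control for full effect; nearly all actives have a fitted effect of over 55% in size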
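Yeast FUS proteinopathy model; galactose-induced FUS (2%), starting OD 0.005. Cpds in dilution series, 24hr, 30C, 99% humidity. Abs 600 nm growth. Pos ctrl CP55940 (top 92uM final); neg ctrl DMSO.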
CCT chaperon mod = changes cytosolic chaperonin activity; 0.3% of 360,000 active; purified chaperonin ATPase assay, HTRF ADP detection, 30 min; activity change, % (concentration not given with the values), hits read low; AID 651819; in the data active = activity change below about -30%; also: % is scaled to controls: 0 for no effect and ±100 for the full control effect
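First, chaperonin was dispensed at 40 nM or 20 nM final depending on batch activity. Next, compounds were pinned at 76 uM and ATP added at 10 uM. After 30 min at 37 °C, ADP detection reagents ran 30 min at ambient temperature.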
TDP43 rescue = inhibitors of TDP-43 toxicity in yeast | TDP-43 expressing yeast growth rescue, BacTiter-Glo, 24 h | Potency, µM (doses to about 46.1 µM), inactives show at the top dose growth rescue (activation), hits mostly activators | 1.8% of 410,000 active; also: potency is read from the fitted curve at half-maximal effect; % of control where 0% means no effect; nearly all actives have a fitted effect of over 50% in size
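Luminescence from BacTiter-Glo reports growth of TDP-43-expressing yeast after 24 hr at 30 deg C with compound. Cells were raffinose-pregrown to mid-log, then seeded in galactose medium at OD600=0.02.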
Abeta yeast res = restores growth of yeast expressing A-beta42 peptide; Potency, µM (titrated, usually from 46.1 µM), actives largely listed as activators; AID 1347071; 0.063% of 410,000 active; yeast expressing A-beta42, growth rescue, OD600, 48 h; response scale: 0% DMSO, 100% iron-clioquinol control; also: potency is read from the fitted curve at half-maximal effect; nearly all actives have a fitted effect of over 55% in size
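Growth rescue measured by 600 nm absorbance after 48 h yeast culture at 30 C with compound. Values normalized between DMSO and an equimolar ferric chloride plus clioquinol control.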
* marks the source's active call; other numbers are inactive results; i = inactive; ? = inconclusive; nt = no result given; [ ] = remark or other dose. Unless noted, calls follow the shape of the dose curve; as a rule, active = well fitted curve in the direction sought with a large enough effect; inconclusive = small, poorly fitted or top-dose-only effect, or another doubt; inactive = no such curve, though single readings can be large; an effect the other way counts as inactive or inconclusive.

SMILES	Mm-Cpn inhibitor	aSyn rescue	FUS suppressor	CCT chaperon mod	TDP43 rescue	Abeta yeast res
S=C(Nc1ccccn1)Nc1ccccc1Cl	-3.1%	-4.0%	i	-3.5	15.8µM*	i
CC(C)c1nnc2n1N=C(c1ccc(Cl)cc1)CS2	1.9%	-0.4%	i	-0.3	20µM*	i
CC(C)c1ccc(NC(=O)c2cc([N+](=O)[O-])ccc2N2CCOCC2)cc1	-0.9%	-6.1%	?	-1.6	29.6%	?
CCOc1ccc(C(=O)Nc2ccc(N3CCCC3)cc2)cc1	-2.9%	-10.1%	35.5µM*	0.5	-12.3%	i
CCCCS(=O)c1c(O)c2ccccc2[nH]c1=O (configuration not stated)	1.6%	16.9%	i	-1.6	11.2µM*	i
COc1ccc(C(=O)Nc2ccc3nc(SCC(=O)N(C)c4ccccc4)sc3c2)cc1	nt	nt	?	nt	22.4µM*	i
CCCC1CCC2(CCCN2CCOC(=O)Nc2ccccc2OC)CC1 (configuration not stated)	nt	nt	i	nt	nt	nt
Cc1ccc(OCC(=O)NNC(=S)NC(=O)C2CCCCC2)c(C)c1	-0.8%	?	i	-2.6	12.6µM*	i
COc1ccc(C(=O)N(Cc2ccccc2)Cc2ccc(OC)c(COc3ccc(NC(C)=O)cc3)c2)cc1	nt	4.8%	nt	nt	nt	nt
Nc1ccc(/C=C/c2cccc3cccnc23)cc1	nt	4.5%	nt	nt	nt	nt
Oc1ccc(Cl)cc1C1C=C(c2ccc3c(c2)OCO3)NC(c2ccc(Br)cc2)N1 (configuration not stated)	nt	-0.8%	nt	nt	nt	nt
O=C(CN1C(=O)c2ccccc2S1(=O)=O)Nc1cc(S(=O)(=O)N2CCOCC2)ccc1N1CCOCC1	nt	-5.4%	nt	nt	nt	nt
Cc1cc(NC(=O)COc2ccc(Cl)cc2Cl)n(-c2ccccc2)n1	1.4%	2.8%	i	0.9	17.5%	i
COc1cc(NC(=S)Nc2ccccn2)cc(OC)c1	0.7%	1.5%	i	1.4	10µM*	i
N=C1SCC(=O)N1c1ncc(Cc2ccc(F)cc2)s1	-0.1%	10.0%	i	-0.4	10µM*	?
Cc1nnc(NC(=O)c2ccc(S(=O)(=O)N3CC(C)CC(C)C3)cc2)o1 (configuration not stated)	0.5%	15.8µM*	i	1.5	-7.1%	?
O=C(COc1ccc2ccccc2c1)NCCn1ccc2ccccc21	1.9%	?	?	-2.3	22.4µM*	?
Cc1ccc(C(=O)Nc2ccc(S(=O)(=O)NC3=NCCCCC3)cc2)c(C)c1	?	-0.2%	i	-0.3	-8.2%	i
NNc1ncnc2scc(-c3ccc(Cl)cc3)c12	2.0%	13.8%	i	-2.1	15.8µM*	i
COC(=O)c1ccc(N=Nc2ccccc2)cc1	-2.1%	0.5%	i	1.7	15.8µM*	i
CS(=O)(=O)N1N=C(c2ccc3nccnc3c2)CC1c1ccccc1 (configuration not stated)	?	9.4%	i	-88.4*	-6.2%	i
COc1ccc(NC(=O)CSC2=Nc3ccccc3C3=NC(CCC(=O)NCCc4ccccc4)C(=O)N23)c(OC)c1 (configuration not stated)	nt	nt	i	nt	?	i
Cc1ccc(-c2nnc(SCC(=O)c3ccc(O)c(O)c3)n2-c2ccc(Cl)cc2)cc1	nt	nt	i	nt	nt	nt
Cc1ccc(NC(=O)CSc2nnc(-c3ccccc3F)n2-c2ccccc2)c(C)c1	nt	nt	i	nt	nt	nt
O=C(Oc1ccc(Cl)c2cccnc12)c1cccnc1	-0.9%	27.9%	i	3.0	11.2µM*	i
SMILES	Mm-Cpn inhibitor	aSyn rescue	FUS suppressor	CCT chaperon mod	TDP43 rescue	Abeta yeast res
O=c1cc(-c2ccc(C3CCCCC3)cc2)[nH][nH]1	0.3%	10.3%	i	-1.8	17.8µM*	i
COc1ccc(S(=O)(=O)Nc2cccc3c2O[C@H](CN(C)S(=O)(=O)c2ccc(F)cc2)[C@H](C)CN([C@H](C)CO)C3=O)cc1	1.0%	0.1%	?	-1.0	-6.4%	i
OC1(C(F)(F)F)CC(c2ccc3ccccc3c2)=NO1 (configuration not stated)	-2.3%	-10.2%	i	0.7	3.16µM*	i
N/C(=N\OC(=O)c1ccccc1Cl)c1ccccc1	-0.2%	-21.1%	i	-4.9	?	i
CC(=O)OCCC(CC(C)C)NC(=O)[C@H](CC(C)C)NC(=O)OCc1ccccc1 (some centres not stated)	nt	nt	i	nt	nt	nt
Clc1ccc(Nc2c3c(nc4ncnn24)CCC3)cc1	0.2%	0.6%	i	0.7	17.8µM*	i
CC(Nc1oc(-c2ccc(COc3ccccc3)o2)nc1C#N)c1ccccc1 (configuration not stated)	nt	nt	i	nt	7.4%	i
CN1/C(=C\C(=O)c2cccnc2)C(C)(C)c2ccccc21	-0.4%	12.2%	i	-0.2	2.9%	i
COc1ccc(CCNc2nc(-c3ccc(C)cc3)cc(C(F)F)n2)cc1OC	nt	nt	i	nt	-0.2%	i
O=C(COc1cccc(Cl)c1)Nc1nc(-c2ccc(S(=O)(=O)N3CCOCC3)cc2)cs1	39.8µM*	11.2%	i	-3.2	9.3%	i
O=C(c1ccc(F)cc1)c1ccc(CN2C(=O)c3ccccc3C2=O)o1	0.9%	2.0%	i	-0.8	12.6µM*	i
Cc1cc(Cl)ccc1-c1nc(NC(C)C)nc2ccsc12	nt	?	i	-2.9	35.5µM*	i
Cc1ccc(NC(=S)NCCc2ccccc2)c(C)c1	2.3%	-5.8%	nt	-3.0	0.0%	i
c1ccc(-c2nnsc2-c2ccccc2)cc1	2.1%	2.9%	i	-1.4	?	i
CCCCCCn1c(-c2ccc(Cl)cc2Cl)csc1=Nc1ccccc1	nt	nt	i	nt	nt	nt
Cc1cccc(-c2nc(CS(=O)CC(=O)NC3CCCC3)c(C)o2)c1 (configuration not stated)	-1.0%	5.62µM*	i	-0.5	?	i
CCCC(=O)NC(=S)NNC(=O)c1ccc([N+](=O)[O-])cc1	2.6%	20µM*	i	2.2	14.9%	i
O=S(=O)(NCc1ccc(Cl)cc1)c1cnc[nH]1	0.7%	-1.3%	i	0.1	-8.7%	i
CC1(C)Cc2c(C#N)c(N3CCN(C(=O)c4ccccc4Cl)CC3)nc(-c3ccco3)c2CS1	-11.8%	5.6%	11.2µM*	1.0	22.1%	i
CC1=C(c2ccc(C(C)C)cc2)S(=O)(=O)NC1=NCc1ccccc1C	nt	nt	i	nt	0.2%	i
Cc1ccccc1OCc1n[nH]c(=S)n1-c1cccc(Cl)c1	-1.6%	-1.4%	i	-0.2	19.3%	i
COCCn1c(C)cc(C2=NNC(=Nc3ccccc3)SC2)c1C	0.5%	1.2%	10µM*	1.7	-10.3%	i

Bioassay records (PubChem BioAssay)
